Of roughly 7,900 targets only a part is listed; those with a hit were picked by preference. About 0.6% of all pairs of compound and target were hits.
What was measured:
Test in all cases: log2 fold change, soluble protein after heating vs DMSO (PISA); higher = thermal stabilisation; K562 cells, 10 uM, 30 min; active = over 0.2 and 3.5 SD of the protein, either way, in both replicates (recomputed)
[1] = compound: Cc1ccc(NC(=O)c2ccc(CN3CC[C@H](N(C)C)C3)c(C(F)(F)F)c2)cc1Nc1nccc(-c2cncnc2)n1 [bafetinib]
Method in brief: (§1)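 Aliquots of K562 cells (2×10^6 cells/mL) treated with 10 μM compound for 30 min were heated for 3 min over 48°C-58°C. After pooling and extraction in PBS with 0.5% NP-40 at 4°C, soluble protein from a 21,000xg, 90 min spin was quantified by TMTpro 16plex LC-MS/MS with channel sums equalised. Thermal stability is expressed against control samples, from duplicates, as a log2 fold change.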

[2] = compound: Cc1cccc(CC(=O)N2CCc3c2ccc(-c2cn(C)c4ncnc(N)c24)c3F)n1
Method in brief: as §1

[3] = compound: Cc1cn(-c2cc(NC(=O)c3ccc(C)c(Nc4nccc(-c5cccnc5)n4)c3)cc(C(F)(F)F)c2)cn1 [nilotinib]
Method in brief: as §1

[4] = compound: Cc1nc(Nc2n[nH]c3c2CN(C(=O)N[C@H](CN(C)C)c2ccccc2)C3(C)C)c2sccc2n1
Method in brief: as §1

[5] = compound: Cc1nc(Nc2ncc(C(=O)Nc3c(C)cccc3Cl)s2)cc(N2CCN(CCO)CC2)n1 [dasatinib]
Method in brief: as §1

[6] = compound: Cc1ncc(-c2ccnc(Nc3ccc(S(C)(=O)=O)cc3)n2)n1C(C)C
Method in brief: as §1

[7] = compound: Cn1cc(-c2ccc3c(c2)CCN3C(=O)Cc2cccc(C(F)(F)F)c2)c2c(N)ncnc21
Method in brief: as §1

[8] = compound: Cn1cc(-c2ccc3nnc(C(F)(F)c4ccc5ncccc5c4)n3n2)cn1
Method in brief: as §1

[9] = compound: Cn1cncc1[C@@](N)(c1ccc(Cl)cc1)c1ccc2c(c1)c(-c1cccc(Cl)c1)cc(=O)n2C [tipifarnib]
Method in brief: as §1

[10] = compound: FC(F)(F)c1ccc(/C=C/c2nc(COc3ccc(CCCCn4ccnn4)cc3)co2)cc1 [mubritinib]
Method in brief: as §1

Measured: log2 fold change

MUL1 (UniProt Q969V5)
Chain of UniProt Q969V5 (Q969V5 whole entry, looked up): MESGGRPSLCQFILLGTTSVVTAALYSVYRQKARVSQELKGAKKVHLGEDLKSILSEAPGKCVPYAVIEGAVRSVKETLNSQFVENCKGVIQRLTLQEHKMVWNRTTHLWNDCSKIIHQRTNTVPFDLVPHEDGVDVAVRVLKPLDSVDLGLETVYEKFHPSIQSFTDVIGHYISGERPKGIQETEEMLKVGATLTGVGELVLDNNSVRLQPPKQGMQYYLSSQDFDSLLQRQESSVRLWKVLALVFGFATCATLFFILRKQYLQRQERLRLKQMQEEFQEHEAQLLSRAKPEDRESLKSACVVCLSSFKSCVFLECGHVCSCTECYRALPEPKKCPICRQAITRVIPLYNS
inactive: [1] -0.018 | [2] 0.042 | [3] 0.004 | [4] 0.044 | [5] 0.011 | [6] -0.059 | [7] 0.036 | [8] 0.016 | [9] -0.037 | [10] -0.023

MIS12 (UniProt Q9H081)
Chain of UniProt Q9H081 (Q9H081 whole entry, looked up): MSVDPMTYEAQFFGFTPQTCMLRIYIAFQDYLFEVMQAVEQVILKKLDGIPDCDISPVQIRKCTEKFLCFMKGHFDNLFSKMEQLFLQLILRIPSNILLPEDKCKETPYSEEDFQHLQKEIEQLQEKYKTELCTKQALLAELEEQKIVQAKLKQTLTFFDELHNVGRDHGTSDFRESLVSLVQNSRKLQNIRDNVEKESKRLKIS
inactive: [1] -0.05 | [2] 0.017 | [3] -0.062 | [4] -0.048 | [5] -0.114 | [6] 0.037 | [7] -0.028 | [8] 0.005 | [9] 0.016 | [10] 0.071

NNT (UniProt Q13423)
inactive: [1] -0.02 | [2] 0.056 | [3] -0.005 | [4] -0.006 | [5] -0.02 | [6] -0.018 | [7] 0.071 | [8] 0.037 | [9] -0.034 | [10] 0.021

NR2C2 isoform 2 (UniProt P49116)
inactive: [1] -0.093 | [2] 0.027 | [3] -0.033 | [4] -0.091 | [5] -0.026 | [6] 0.021 | [7] -0.003 | [8] -0.038 | [9] -0.184 | [10] 0.026

NOLC1 isoform 2 (UniProt Q14978)
Chain of UniProt Q14978 (Q14978 whole entry, looked up): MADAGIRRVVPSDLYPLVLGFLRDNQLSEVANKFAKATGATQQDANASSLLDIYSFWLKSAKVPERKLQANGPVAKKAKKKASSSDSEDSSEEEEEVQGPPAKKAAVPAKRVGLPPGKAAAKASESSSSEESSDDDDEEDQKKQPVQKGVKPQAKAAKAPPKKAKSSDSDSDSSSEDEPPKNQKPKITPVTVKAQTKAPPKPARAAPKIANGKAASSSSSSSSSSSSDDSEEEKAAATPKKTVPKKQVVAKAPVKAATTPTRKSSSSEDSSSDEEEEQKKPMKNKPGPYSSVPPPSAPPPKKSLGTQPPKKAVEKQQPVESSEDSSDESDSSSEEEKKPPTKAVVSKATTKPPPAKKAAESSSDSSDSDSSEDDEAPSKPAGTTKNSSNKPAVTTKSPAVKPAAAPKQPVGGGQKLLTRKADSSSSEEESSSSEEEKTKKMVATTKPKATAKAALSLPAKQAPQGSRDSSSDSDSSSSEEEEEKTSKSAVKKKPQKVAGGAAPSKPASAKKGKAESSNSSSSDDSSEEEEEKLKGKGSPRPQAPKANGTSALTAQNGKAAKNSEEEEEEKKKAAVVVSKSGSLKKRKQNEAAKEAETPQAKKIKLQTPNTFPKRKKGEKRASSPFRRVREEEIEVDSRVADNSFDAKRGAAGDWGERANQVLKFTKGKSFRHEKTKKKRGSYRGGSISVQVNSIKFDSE
inactive: [1] 0.105 | [2] -0.031 | [3] 0.1 | [4] -0.1 | [5] 0.145 | [7] -0.013 | [8] 0.02 | [9] 0.027 | [10] -0.031
active: [6] -0.376

NUDT16 (UniProt Q96DE0)
Chain of UniProt Q96DE0 (Q96DE0 whole entry, looked up): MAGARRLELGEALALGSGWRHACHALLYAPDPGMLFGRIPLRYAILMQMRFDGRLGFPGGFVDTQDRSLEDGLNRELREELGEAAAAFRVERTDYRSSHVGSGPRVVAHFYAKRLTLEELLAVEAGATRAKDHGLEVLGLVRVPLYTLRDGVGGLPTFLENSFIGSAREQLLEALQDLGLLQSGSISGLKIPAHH
inactive: [1] -0.044 | [2] -0.035 | [3] 0 | [4] 0.015 | [5] 0.058 | [6] -0.049 | [7] 0.107 | [8] 0.019 | [9] -0.02 | [10] 0.049

NHLRC2 (UniProt Q8NBF2)
inactive: [1] -0.141 | [2] 0.002 | [3] -0.05 | [4] -0.004 | [5] -0.052 | [6] -0.001 | [7] 0.042 | [8] 0.006 | [9] -0.024 | [10] 0.058

MINK1 (UniProt Q8N4C8)
Chain of UniProt Q8N4C8 (Q8N4C8 whole entry, looked up): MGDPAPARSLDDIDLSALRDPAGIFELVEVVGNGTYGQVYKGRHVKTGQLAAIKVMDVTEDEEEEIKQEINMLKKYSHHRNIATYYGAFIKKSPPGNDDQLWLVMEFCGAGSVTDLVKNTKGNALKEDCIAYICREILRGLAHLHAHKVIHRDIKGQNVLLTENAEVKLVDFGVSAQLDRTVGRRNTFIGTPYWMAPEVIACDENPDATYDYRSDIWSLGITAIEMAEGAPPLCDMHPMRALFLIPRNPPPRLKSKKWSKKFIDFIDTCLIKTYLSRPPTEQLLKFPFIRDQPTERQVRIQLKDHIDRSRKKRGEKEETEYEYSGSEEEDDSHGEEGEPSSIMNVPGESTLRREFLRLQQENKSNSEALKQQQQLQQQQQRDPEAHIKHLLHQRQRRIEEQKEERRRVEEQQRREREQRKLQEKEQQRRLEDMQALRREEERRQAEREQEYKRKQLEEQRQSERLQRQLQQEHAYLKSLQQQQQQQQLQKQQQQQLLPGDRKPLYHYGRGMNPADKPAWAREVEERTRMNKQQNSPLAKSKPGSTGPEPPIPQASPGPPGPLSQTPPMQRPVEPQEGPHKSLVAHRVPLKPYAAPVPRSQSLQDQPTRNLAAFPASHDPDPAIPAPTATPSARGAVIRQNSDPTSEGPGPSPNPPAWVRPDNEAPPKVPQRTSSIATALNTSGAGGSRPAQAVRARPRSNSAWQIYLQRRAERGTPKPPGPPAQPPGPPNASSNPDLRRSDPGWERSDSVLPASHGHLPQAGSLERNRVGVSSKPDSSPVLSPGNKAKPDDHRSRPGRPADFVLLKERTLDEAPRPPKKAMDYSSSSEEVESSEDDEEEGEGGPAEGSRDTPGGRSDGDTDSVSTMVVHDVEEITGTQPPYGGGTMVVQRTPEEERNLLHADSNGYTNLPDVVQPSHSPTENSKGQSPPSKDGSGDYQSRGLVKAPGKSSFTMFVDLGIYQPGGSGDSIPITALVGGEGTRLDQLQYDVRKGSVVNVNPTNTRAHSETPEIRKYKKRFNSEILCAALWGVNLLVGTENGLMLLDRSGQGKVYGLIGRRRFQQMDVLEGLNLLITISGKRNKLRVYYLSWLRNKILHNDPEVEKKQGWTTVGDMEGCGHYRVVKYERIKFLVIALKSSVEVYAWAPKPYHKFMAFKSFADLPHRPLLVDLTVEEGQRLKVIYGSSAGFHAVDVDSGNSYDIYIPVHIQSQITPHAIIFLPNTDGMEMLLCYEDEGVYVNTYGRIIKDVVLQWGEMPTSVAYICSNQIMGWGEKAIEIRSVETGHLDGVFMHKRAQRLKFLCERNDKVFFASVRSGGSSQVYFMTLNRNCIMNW
active: [5] -0.222
inactive: [1] -0.031 | [2] -0.04 | [3] -0.025 | [4] -0.062 | [6] -0.09 | [7] 0.02 | [8] -0.042 | [9] 0.018 | [10] 0.014

NA, A0A494C071
active: [1] -1.12
inactive: [2] -0.057 | [3] 0.074 | [4] 0.329 | [5] 0.029 | [6] -0.439 | [7] 0.001 | [10] 0.094

MON1A (UniProt Q86VX9)
inactive: [1] -0.011 | [2] -0.112 | [3] -0.163 | [4] -0.056 | [5] 0.017 | [6] 0.138 | [8] -0.009 | [9] 0.082 | [10] -0.012

NPM3 (UniProt O75607)
inactive: [1] 0.017 | [2] -0.027 | [3] -0.045 | [4] 0.062 | [5] 0.101 | [6] -0.121 | [7] 0.043 | [8] -0.028 | [9] 0.071 | [10] -0.035

NTMT1 (UniProt Q9BV86)
inactive: [1] 0.009 | [2] 0.068 | [3] 0.056 | [4] 0 | [5] -0.036 | [6] 0.023 | [7] 0.073 | [8] 0.076 | [9] 0.043 | [10] 0.138

MOB2 isoform 3 (UniProt Q70IA6)
inactive: [1] 0.005 | [2] -0.039 | [3] -0.133 | [6] 0.03 | [7] -0.069 | [8] 0.056 | [9] 0.013 | [10] -0.108
active: [4] -1.47

NME2P1 (UniProt O60361)
Chain of UniProt O60361 (O60361 whole entry, looked up): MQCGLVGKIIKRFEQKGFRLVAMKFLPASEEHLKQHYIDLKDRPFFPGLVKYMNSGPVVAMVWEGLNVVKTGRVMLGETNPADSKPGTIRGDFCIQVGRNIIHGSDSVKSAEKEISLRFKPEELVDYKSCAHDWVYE
inactive: [1] 0.058 | [2] 0.059 | [3] -0.236 | [4] -0.014 | [6] -0.107 | [7] -0.081 | [8] -0.013 | [9] -0.055 | [10] 0.073

NDUFS8 (UniProt O00217)
inactive: [1] -0.055 | [2] 0.047 | [3] -0.036 | [4] -0.002 | [5] -0.1 | [6] -0.047 | [7] 0.1 | [8] 0.055 | [9] -0.053 | [10] 0.111

MOB3B (UniProt Q86TA1)
inactive: [1] -0.023 | [2] 0.034 | [3] -0.168 | [4] -0.397 | [6] 0.032 | [7] 0.222 | [9] 0.01 | [10] 0.109

NAP1L1 (UniProt P55209)
Chain of UniProt P55209 (P55209 whole entry, looked up): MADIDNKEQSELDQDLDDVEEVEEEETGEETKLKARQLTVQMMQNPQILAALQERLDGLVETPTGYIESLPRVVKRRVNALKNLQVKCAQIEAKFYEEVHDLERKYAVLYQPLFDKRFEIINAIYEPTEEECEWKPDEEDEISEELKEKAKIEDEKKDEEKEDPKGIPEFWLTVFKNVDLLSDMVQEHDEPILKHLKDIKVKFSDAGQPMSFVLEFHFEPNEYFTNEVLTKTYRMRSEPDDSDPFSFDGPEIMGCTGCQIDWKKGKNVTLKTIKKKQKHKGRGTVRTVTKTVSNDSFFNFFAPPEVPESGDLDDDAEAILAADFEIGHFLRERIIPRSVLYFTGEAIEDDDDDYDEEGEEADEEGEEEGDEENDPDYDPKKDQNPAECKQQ
inactive: [1] -0.018 | [2] -0.094 | [3] 0.009 | [4] -0.044 | [5] 0.05 | [6] 0.022 | [7] -0.004 | [8] -0.039 | [9] 0.001 | [10] -0.014

MYH16 (UniProt Q9H6N6)
Chain of UniProt Q9H6N6 (Q9H6N6 whole entry, looked up): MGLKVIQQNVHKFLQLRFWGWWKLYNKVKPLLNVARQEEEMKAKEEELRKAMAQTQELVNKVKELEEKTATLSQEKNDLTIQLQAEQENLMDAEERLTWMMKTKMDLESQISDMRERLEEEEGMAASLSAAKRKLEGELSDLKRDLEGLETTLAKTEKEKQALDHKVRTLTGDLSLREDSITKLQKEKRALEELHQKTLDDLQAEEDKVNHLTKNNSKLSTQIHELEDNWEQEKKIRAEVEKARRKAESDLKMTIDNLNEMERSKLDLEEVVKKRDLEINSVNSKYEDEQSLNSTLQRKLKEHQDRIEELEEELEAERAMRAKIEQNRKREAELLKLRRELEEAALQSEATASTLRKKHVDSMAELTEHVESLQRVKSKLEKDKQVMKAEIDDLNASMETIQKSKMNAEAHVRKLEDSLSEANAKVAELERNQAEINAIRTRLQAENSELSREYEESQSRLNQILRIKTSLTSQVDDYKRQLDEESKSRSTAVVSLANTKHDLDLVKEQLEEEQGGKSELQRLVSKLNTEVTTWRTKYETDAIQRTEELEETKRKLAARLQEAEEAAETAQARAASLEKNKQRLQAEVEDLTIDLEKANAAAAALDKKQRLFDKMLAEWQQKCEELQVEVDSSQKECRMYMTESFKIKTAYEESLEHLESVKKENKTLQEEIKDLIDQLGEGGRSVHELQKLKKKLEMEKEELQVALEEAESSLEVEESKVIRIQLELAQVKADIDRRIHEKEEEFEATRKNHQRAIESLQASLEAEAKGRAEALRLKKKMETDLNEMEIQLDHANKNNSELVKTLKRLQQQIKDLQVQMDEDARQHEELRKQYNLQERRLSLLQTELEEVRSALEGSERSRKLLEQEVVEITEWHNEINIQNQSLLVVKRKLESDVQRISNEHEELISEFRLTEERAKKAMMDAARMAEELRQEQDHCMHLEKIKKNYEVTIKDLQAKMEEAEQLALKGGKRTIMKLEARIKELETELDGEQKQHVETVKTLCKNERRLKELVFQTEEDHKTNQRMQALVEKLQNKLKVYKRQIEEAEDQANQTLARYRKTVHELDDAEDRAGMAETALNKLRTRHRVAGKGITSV
inactive: [1] 0.482 | [2] 0.303 | [3] 0.061 | [4] 0.062 | [6] 0.088 | [7] 0.068 | [9] -0.248 | [10] -0.025

MRPL46 (UniProt Q9H2W6)
inactive: [1] 0.06 | [2] 0.014 | [3] -0.03 | [4] -0.002 | [5] -0.006 | [6] -0.016 | [7] -0.019 | [8] 0.06 | [9] 0.095 | [10] -0.003

OPHN1 (UniProt O60890)
inactive: [1] -0.035 | [2] -0.134 | [3] -0.088 | [4] 0.051 | [5] -0.04 | [6] 0.093 | [7] 0.028 | [8] 0.099 | [10] 0.035

NDUFA4 (UniProt O00483)
Chain of UniProt O00483 (O00483 whole entry, looked up): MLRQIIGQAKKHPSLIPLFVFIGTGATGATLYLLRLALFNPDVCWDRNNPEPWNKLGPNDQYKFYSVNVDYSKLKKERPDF
inactive: [1] -0.043 | [2] 0.014 | [3] 0.024 | [4] 0.02 | [5] 0.032 | [6] -0.074 | [7] 0.039 | [8] 0.239 | [9] 0.054 | [10] 0.018

NIPSNAP3B (UniProt Q9BS92)
inactive: [1] -0.085 | [2] -0.054 | [3] -0.029 | [4] 0.01 | [5] -0.044 | [6] 0.013 | [7] 0.109 | [9] -0.018 | [10] 0.083

NNMT (UniProt P40261)
inactive: [1] -0.038 | [2] 0.068 | [3] 0.015 | [4] 0.005 | [5] 0.037 | [6] -0.021 | [7] 0.052 | [9] -0.002 | [10] 0.094

OSBP (UniProt P22059)
active: [4] -0.257
inactive: [1] -0.017 | [2] 0.005 | [3] 0.123 | [5] -0.08 | [6] -0.067 | [7] -0.024 | [8] -0.024 | [9] -0.085 | [10] 0.012

NAP1L1 (UniProt B7Z9C2)
inactive: [1] -0.11 | [2] -0.249 | [3] -0.011 | [4] -0.002 | [5] -0.347 | [6] -0.043 | [10] 0.049

NFYC (UniProt Q13952)
Chain of UniProt Q13952 (Q13952 whole entry, looked up): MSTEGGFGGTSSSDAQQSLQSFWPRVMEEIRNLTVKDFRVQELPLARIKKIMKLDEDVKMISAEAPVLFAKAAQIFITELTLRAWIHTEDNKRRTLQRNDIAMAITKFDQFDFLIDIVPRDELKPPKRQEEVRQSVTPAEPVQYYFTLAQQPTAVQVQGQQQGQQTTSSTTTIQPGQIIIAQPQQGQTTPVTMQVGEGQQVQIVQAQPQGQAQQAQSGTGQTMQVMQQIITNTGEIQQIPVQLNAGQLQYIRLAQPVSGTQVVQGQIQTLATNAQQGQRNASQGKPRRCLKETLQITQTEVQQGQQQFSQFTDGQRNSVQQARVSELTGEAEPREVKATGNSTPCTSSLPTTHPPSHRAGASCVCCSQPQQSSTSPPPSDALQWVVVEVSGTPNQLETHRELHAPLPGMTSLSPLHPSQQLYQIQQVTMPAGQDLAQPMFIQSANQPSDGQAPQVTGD
inactive: [1] -0.017 | [2] -0.041 | [3] -0.024 | [4] -0.021 | [5] 0.032 | [6] -0.008 | [7] 0.014 | [8] 0.048 | [9] 0.038 | [10] 0.066

NAGPA (UniProt Q9UK23)
inactive: [1] -0.076 | [2] -0.142 | [3] -0.082 | [4] 0 | [5] 0.053 | [6] 0.014 | [7] 0.023 | [9] 0.245 | [10] -0.091

MSL1 (UniProt Q68DK7)
inactive: [1] -0.056 | [2] 0.172 | [3] 0.004 | [4] 0.068 | [5] 0.014 | [6] -0.042 | [8] -0.019 | [9] -0.065 | [10] 0.148

NFX1 (UniProt Q12986)
inactive: [1] -0.044 | [2] -0.026 | [3] -0.042 | [4] 0.075 | [5] 0.085 | [6] -0.011 | [7] 0.07 | [8] -0.15 | [9] 0.131 | [10] -0.096

PAK1 isoform 2 (UniProt Q13153)
inactive: [1] -0.017 | [2] 0.04 | [3] 0.03 | [4] 0.036 | [5] -0.025 | [6] -0.027 | [7] 0.041 | [8] 0.035 | [9] -0.004 | [10] 0.015

NT5DC1 (UniProt Q5TFE4)
inactive: [1] 0.043 | [2] 0.004 | [3] 0.099 | [4] 0.069 | [5] 0.033 | [6] -0.016 | [7] 0.045 | [8] 0.069 | [9] -0.043 | [10] 0.001

Source: the supplement of paper PMC10849652
